The campaign covered roughly 69,000 compounds. About 8,600 (12%) showed an effect of 50% or more. The entries come from a sample that favours strong results as a whole.

In the experiment the test system is Plasmodium berghei. Description: Screen against P. berghei liver stage (PbLuc), transformed with Luciferase, at 10uM. The experiment is classed as functional, HepG2. Particulars: tested at 10 uM.
With `Cn1c(CCNC(=O)Nc2cn[nH]c2)nc2ccc(F)cc21`, the INHIBITION is -5.52%.
In the case of `CC(C)CN(CC(=O)O)C(=O)c1ccc(F)cc1`, the INHIBITION is on record as 17.7%.
On to `COc1ccccc1CN1C[C@@H](F)[C@@H](OCc2nc3ccccc3[nH]2)C1`, for which the INHIBITION is listed as 45.2%.
For `CN1CC2(CCN(CCOCCO)CC2)CC(c2ccccc2)C1=O` (centres undefined), the INHIBITION is reported as 73.4%.
Regarding `CC(C)C(=O)N1CC[C@H]2N(C)CC[C@@]2(C(=O)Nc2ccccc2)CC1`, the INHIBITION is 44.8%.
In the case of `COc1ccc(OC)c(CNc2nnc(C(C)(C)C)o2)c1`, the INHIBITION is listed as -10.9%.
`CN(Cc1ccc2c(c1)OCO2)C(=O)c1ccc(=O)n(C)c1`: the INHIBITION is 42.7%.
`CN1CCN(C)C(CNc2c(C#N)cnc3ccc(Cl)cc23)C1` (centres undefined): the INHIBITION worked out at 7.18%.
As for `O=C(c1cnc(-c2cnccn2)s1)N1CCCC1Cn1cccn1` (centres undefined), the figure is -21.5%.
Regarding `COc1cccc(-c2ncc(CN3CC[C@@H]4CC[C@H](C3)N4)s2)c1`, the INHIBITION was 46.1%.
In the case of `CCOCCN1Cc2cnn(C)c2C(COCC)C1` (centres undefined), the INHIBITION is recorded as 42.7%.
`Cc1ccc(N(CC(=O)N2CCCCC2)C(=O)C2CCCO2)cc1` (centres undefined): the INHIBITION stood at -7.25%.
`CSc1[nH]nc(NC(=O)c2cccs2)c1C#N`: the INHIBITION amounted to 24.2%.
Regarding `CS(=O)(=O)N1CCN(CC(=O)Nc2cccc(Cl)c2)CC1`, the INHIBITION worked out at 6.83%.
Take `COCCCNC(=O)CN(C)C(=O)c1ccccc1O`: the INHIBITION is listed as 20.4%.
On to `CCN(C(=O)CN1CCCC1c1ccc(F)cc1)c1ccccc1C` (centres undefined), for which the INHIBITION was -55.1%.
As for `Cc1ncoc1C(=O)N1CC[C@@H](O)[C@@H](O)[C@H](N2CCC(F)(F)CC2)C1`, the figure is 20.4%; as for `O=C(O)[C@]12CCCN(Cc3ccccc3)C[C@H]1CN(c1ncccn1)C2`, 2.01%.
Regarding `CCn1nc(C)c2c1cnn2CCNS(=O)(=O)c1ccccc1`, the INHIBITION was found to be -22.2%.
Take `Cc1cc(NC(=O)C(C)N2CCN(c3ccc(C#N)cc3F)CC2)no1` (centres undefined): the INHIBITION stood at 55%.
As for `CCOC(=O)[C@@H]1[C@@H](c2ccccc2)CN2CCN(C(C)=O)C[C@H]12`, the figure is 51%.
Regarding `Cc1cc(O)n2nc(C3CCN(C(=O)c4ccccn4)CC3)cc2n1`, the INHIBITION is given as 7.55%.
On to `Cc1ncsc1C(=O)N1CC(C)Sc2ccccc21` (centres undefined), for which the INHIBITION was 44%.
As to `O=C(O)C(c1ccc(Cl)c(F)c1)N1CCN(Cc2ccccn2)CC1` (centres undefined), the INHIBITION came out at 52.1%.
As for `Cc1ccc(-c2cc(C(=O)O)sn2)cc1`, the figure is -21.9%; as for `O=C(NCc1cncc2c1CCN(C1CCOCC1)C2)c1ccco1`, 61.3%; as for `Cc1n[nH]c(C2CN(C(=O)CCc3cscn3)CCO2)n1` (centres undefined), 40.75%.
Consider `CC(C)n1nccc1NC(=O)NCCc1nc2ccc(F)cc2n1C`, for which the INHIBITION was determined as 73.6%.
Take `CCc1nc2n(n1)CC(NCc1nnc(C(C)C)o1)CC2` (centres undefined): the INHIBITION is recorded as 60.2%.
`CCN(CC)CC(=O)N1CCN(CCc2ccncc2)CC1`: the INHIBITION is 52.6%.
Regarding `CN(CC(=O)N1CCCN(Cc2cscn2)CC1)c1cnccn1`, the INHIBITION turned out to be 13.9%.
Consider `Cc1occc1C(=O)N1CCC(C(O)c2ccc(Cl)cc2)CC1` (centres undefined), for which the INHIBITION is given as -49.3%.
As for `Cc1ccc(N2CC[C@@H]3[C@@H]2CCN3C(=O)Cc2cccs2)nn1`, the figure is 31.2%; as for `COc1ccc(CN(Cc2ccsc2)CC2CCCO2)cn1` (centres undefined), 61.6%.
Regarding `N#Cc1ccc(S(=O)(=O)NC(=O)c2ccc3c(c2)COC3)cc1`, the INHIBITION is recorded as 6.61%.
Turning to `O=C(c1ccncc1)N1C[C@@H]2OCCN(CCN3CCCC3)[C@@H]2C1`, the INHIBITION is 32.2%.
For the molecule `Cc1ccc(N2CCN(C(=O)[C@@H]3CCC(=O)N3)CC2=O)cc1`, the INHIBITION is on record as 4.95%.
As for `Cc1cc(C)nc(CN(C)C(=O)c2ccccc2C2CCNC2)c1` (centres undefined), the figure is 47.2%.
As for `Cc1nc(C2CCCN(C(=O)c3sc(C)nc3C)C2)no1` (centres undefined), the figure is 43.4%; as for `NC(=O)c1cccc(-c2cnc(C3CCCNC3)cn2)c1` (centres undefined), 34.3%; as for `COCCNC(=O)N1CCN(c2cc(F)ccc2F)CC1`, 8.7%.
In the case of `CCc1nc(C)c(C(=O)NCCn2nc3ccccn3c2=O)s1`, the INHIBITION stood at -11%.
For `Cc1ncc(C(=O)N2CCC(C(=O)NC3CCCC3)C2)c(C)n1` (centres undefined), the INHIBITION is listed as 19.3%.
As for `COc1ccc(C2=CCN(C(=O)CN(CC(N)=O)C(C)C)CC2)cc1`, the figure is 83.2%; as for `CCN1CCC2(CC1)NC(=O)c1cc(Br)ccc1-n1nnnc12`, 33.3%; as for `CC(C)C(C(=O)N1CCN(Cc2ccccn2)CC1)n1cncn1` (centres undefined), -24.5%.
For `O=C(c1ccsc1)N1CCN(CC(O)c2cccc(F)c2)CC1` (centres undefined), the INHIBITION is recorded as 40.6%.
As for `O=C(c1ccco1)N1CCO[C@@H]2CN(c3ccccc3)CC[C@@H]2C1`, the figure is 84.7%; as for `O=C(NCC1(c2cccs2)CCCCC1)N1CCOC(CO)C1` (centres undefined), -39.4%.
As for `CCc1oc(C(=O)N[C@@H]2c3ccccc3C[C@@H]2O)cc1C`, the INHIBITION was 12.9%.
Regarding `CN(Cc1cccnc1)C[C@H]1OC[C@@H]2CCN(C(=O)C3CC3)C[C@@H]21`, the INHIBITION worked out at 54.8%.
`COCC(=O)NCc1cc(=O)n2c(n1)CN(Cc1ccsc1)CCC2`: the INHIBITION is 41.5%.
With `c1cncc(N2CCCn3nnc(CN4CCCCC4)c3C2)c1`, the INHIBITION was 70.3%.
Take `CN(C(=O)CCc1nc(C2CC2)no1)c1cc(C#N)c2ccccc2n1`: the INHIBITION came out at 23.1%.
For the molecule `O=C(NCC1(O)COCCN(Cc2cccc(O)c2)C1)c1cscn1` (centres undefined), the INHIBITION stood at -19.7%.
Regarding `Cc1nc(NCc2ccco2)nc2c1COCC21CCNC1` (centres undefined), the INHIBITION came to 55.5%.
In the case of `O=S(=O)(c1cn[nH]c1)N1CCCC1c1cc[nH]n1` (centres undefined), the INHIBITION is reported as -12.9%.
Regarding `CC(C(=O)NCCOc1ccc(F)cc1)n1cncn1` (centres undefined), the INHIBITION came out at -44.3%.
On to `Cn1cnc2ccc(NC(=O)CC3CCN(S(C)(=O)=O)CC3)cc21`, for which the INHIBITION was -9.2%.
As for `Cn1nccc1NC(=O)c1cccc(CN2C[C@H]3CC[C@@H](C2)N3)c1`, the figure is 6.09%; as for `CCCS(=O)(=O)N1CCC2(CCCN(c3ncc(F)cn3)C2)C1` (centres undefined), 41%; as for `COc1cc(CNCc2c(C(C)C)nn(C)c2N(C)C)ccn1`, 33.3%.
`CC(C)Oc1ncccc1CNC(=O)N1CCC(C(N)=O)C1` (centres undefined): the INHIBITION was found to be 40.3%.
As for `CCN(CC)C(=O)CN1CCCC1c1nc(C)c2c(n1)N(C)C(=O)CC2` (centres undefined), the figure is -0.55%; as for `Cc1cc(C2CCCN(Cc3cccnc3)C2)n[nH]1` (centres undefined), 59.1%; as for `COc1ccc(CN(C)C(=O)Cc2c(C)nn(C)c2C)cc1F`, 73.6%.
With `CSc1cc2c(cc1NC(=O)NCC(=O)N(C)C)OCCO2`, the INHIBITION is recorded as 35.9%.
Regarding `COc1ccccc1OCCNS(=O)(=O)N1CCOCC1`, the INHIBITION was 58.4%.
Consider `Cn1ncc(CN2CCc3onc(-c4cccc(F)c4)c3C2)c1C1CC1`, for which the INHIBITION is listed as 41.5%.
On to `O=C(Nc1cnccn1)[C@H]1CO[C@H]2CCN(c3ncc(F)cn3)C[C@H]2C1`, for which the INHIBITION stood at 27.3%.
As for `CN(C)C(=O)[C@H]1CCS(=O)(=O)[C@@H]2CN(c3ncccn3)C[C@H]12`, the figure is 61.1%; as for `CCOc1ccccc1N1CCN(C(=O)c2cc[nH]n2)CC1`, 44.1%; as for `CC(=O)c1cn(CCC(=O)NCCCC(=O)O)c2ccccc12`, -10.2%.
On to `N#Cc1cccc(Cl)c1NC1CCN(CC(N)=O)CC1`, for which the INHIBITION is 13.2%.
Turning to `c1ccc(Oc2nccnc2C2CCN(C3CCOCC3)CC2)cc1`, the INHIBITION stood at -38.3%.
With `Cc1cc(C(C)NCCN2CCC(N(C)C)CC2)c(C)s1` (centres undefined), the INHIBITION is recorded as 46.6%.
As for `CCc1n[nH]c(C2CN(Cc3nc(C4CC4)no3)CCO2)n1` (centres undefined), the figure is 64.9%; as for `Cc1ccccc1SC1CCN(C(=O)C2CNCC(=O)N2)CC1` (centres undefined), 1.37%.
As for `Cc1cc(Nc2nc(C)cc(C)n2)cc(C2CCCN2)n1` (centres undefined), the figure is 49.2%.
`CC(CNC(=O)c1cnccn1)Oc1ccc(F)cc1` (centres undefined): the INHIBITION came out at 69.9%.
As for `CN(Cc1ncc[nH]1)C(=O)C(C)(C)NC(=O)c1cccs1`, the INHIBITION was found to be 9.79%.
`CN(C)S(=O)(=O)N1CC[C@]2(C[C@@H](Oc3cccnc3)CO2)C1`: the INHIBITION stood at 21.8%.
Consider `CCc1ncc2c(n1)CN(Cc1nc(-c3cccs3)no1)CC2`, for which the INHIBITION is listed as 28.8%.
Turning to `CCN1CCCN(C(=O)c2cnc(OC(C)C)c(Cl)c2)CC1`, the INHIBITION is 60.1%.
Take `CN(C)S(=O)(=O)N1CCOC(c2cccc(-c3cncnc3)n2)C1` (centres undefined): the INHIBITION was 13%.
Regarding `CC(=O)NCC1CCN(C(=O)NCCOc2ccc3c(c2)CCC3)CC1`, the INHIBITION is listed as 25.1%.
As to `Cc1cnn(CCNCc2ccc(C#N)cc2)c1`, the INHIBITION is on record as 6.8%.
Take `O=c1cc(N2CCCCC2)cnn1CCCn1cccn1`: the INHIBITION is -54%.
For `CCOc1ccc(NC(=O)N(C)Cc2cnn(C)c2)c(C)c1`, the INHIBITION is reported as 11.9%.
As for `Cc1ccc(N(CC(=O)c2ccc(Br)cc2)C2=NCCCCC2)cc1`, the figure is 87.6%; as for `Cc1ccc(C2CSCCN2C(=O)c2ccoc2C)o1` (centres undefined), 13.3%; as for `CCCNC(=O)c1cc(C(C)C)nc(N2CCCCC2)n1`, 44.9%.
As for `CC(C)c1nn(C)c(N2CCOCC2)c1CNC(C)c1ccco1` (centres undefined), the figure is 4.52%; as for `Cc1nc(C)n(CC2CCCN(CC3CCCCC3)C2)n1` (centres undefined), 15.6%; as for `COc1c(C2CCCN2C(=O)c2cc(C)on2)c(C)nn1C` (centres undefined), 14.1%.
For the molecule `CCCn1ncc(CN2C[C@@H]3CCCN3C[C@H]2CCSC)c1C`, the INHIBITION is 37.6%.
Consider `CN(C)CCNC(=O)[C@H]1C[C@H]2CN(C(=O)NC3CCCC3)C[C@@H]1O2`, for which the INHIBITION is 6.83%.
`c1ccc(N2CCCC3(COCCN(c4nccs4)C3)C2)nc1` (centres undefined): the INHIBITION was determined as 68.5%.
Regarding `Cc1cc(C)nc(NC2CCc3nc(C)nn3C2)n1` (centres undefined), the INHIBITION is recorded as -12.1%.
In the case of `COc1ccc(N2CCC(NS(=O)(=O)N(C)C(C)C)CC2)cc1`, the INHIBITION was 34.1%.
As to `Cc1nonc1C1CCCN1Cc1ccc(C(=O)Nc2nccs2)cc1` (centres undefined), the INHIBITION amounted to 56.6%.
Turning to `NC(=O)c1cccc2nc([C@H]3CCN(Cc4ccccc4F)C3)[nH]c12`, the INHIBITION was 14.9%.
As for `O=C(c1cccc(N2CCCC2=O)c1)N1CCCC(n2cccn2)C1` (centres undefined), the INHIBITION amounted to -21.35%.
`CC(C)C(C)NC(=O)c1ncn2c1CN(C)S(=O)(=O)c1ccccc1-2` (centres undefined): the INHIBITION was 8.03%.
On to `Cc1ncccc1NC(=O)C1=NOC2(CCN(Cc3nccs3)C2)C1` (centres undefined), for which the INHIBITION is given as 9.1%.
With `Cc1cc(C(=O)NC2CCC3(CCC(=O)N3C)CC2)no1` (centres undefined), the INHIBITION was 28.4%.
Turning to `COCC(=O)NCCSCCOc1cccc(Br)c1`, the INHIBITION is given as 18%.
On to `CCC(=O)Nc1nnc(CCOc2ccccc2)s1`, for which the INHIBITION is -17.2%.
Turning to `O=C(Nc1ncnc2c1CCC2)c1ccc2c(c1)OCO2`, the INHIBITION was determined as -19.7%.

The values above are taken from ChEMBL document CHEMBL4513216, “Probing the Open Global Health Chemical Diversity Library for Multistage-Active Starting Points for Next-Generation Antimalarials” (ACS Infect Dis, 2020).
